NLRP3 yeast inh = NALP3 inhibition in yeast | Yeast reconstituted NLRP3/ASC/caspase-1, beta-gal luminescence, 24 h | inhibition, % at 10 µM | AID 2825 | hit rate 0.39% among 330,000;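 active = inhibition of 50% or more; inactive = inhibition below 50%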
tim23-1 inh = growth inhibitors of tim23-1 mutant yeast | hit rate 1.3% among 330,000 | S. cerevisiae tim23-1 growth, BacTiter-Glo luminescence, 24 h | inhibition, % at 20 µM | AID 463212;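 active = growth inhibition of the mutant yeast at or above 50%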;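 note: temperature-sensitive mutant grown at 25 °C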
tim10-1 inh = tim10-1 yeast growth inhibition | AID 463190 | inhibition, % at 20 µM | S. cerevisiae tim10-1 ts strain growth, BacTiter-Glo, 24 h | hit rate 2.2% among 330,000;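 active = inhibition of at least 40%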;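 note: mutant grown at 25 °C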
TIM10 inh = growth inhibitors of TIM10 yeast strain. hit rate 1.4% among 330,000. S. cerevisiae TIM10 strain growth, BacTiter-Glo luminescence, 24 h. inhibition, % at 10 µM;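 active = inhibition of 40% or more at the single tested concentration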;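 note: wild-type TIM10 isogenic control strain grown at permissive 25 °C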
PfHsp90 set2 = inhibits growth of yeast expressing Plasmodium falciparum Hsp90. S. cerevisiae expressing PfHsp90, BacTiter-Glo ATP, 48 h; yeast lacking PDR1 and PDR3 efflux regulators. inhibition, % at 9.4 µM. hit rate 0.32% among 310,000;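 active = every replicate shows inhibition above about 80%, whatever the replicate mean, limit read from the data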
NALP3 confirm = NALP3 inhibition confirmation in yeast. hit rate 81% among 1,300. inhibition, % at 10 µM. yeast expressing human NALP3, luminescence. shares compounds with NLRP3 yeast inh; in the data active = inhibition above about 48%
Casp1-ASC yeast = active in yeast caspase-1-ASC counter-screen for NALP3 inhibitors; shares compounds with NLRP3 yeast inh; yeast expressing Caspase-1-ASC, luminescence counter screen; inhibition, % at 10 µM; hit rate 66% among 1,000; AID 488784
NALP3 yeast rt = yeast NALP3 inhibition, confirmed on retest; shares compounds with NLRP3 yeast inh; yeast expressing human NALP3, luminescence read-out; inhibition, % at 10 µM; hit rate 53% among 1,000
tim10-1 conf = confirmation of tim10-1 mutant yeast growth inhibitors; shares compounds with tim10-1 inh; S. cerevisiae tim10-1 ts strain growth, BacTiter-Glo, 24 h; inhibition, % at 20 µM; hit rate 56% among 7,400; AID 463213;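 active = inhibition of yeast growth at or above a set limit in either of two repeat tests at 20 µM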;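 note: tim10-1 mutant grown at permissive 25 °C to find synthetic lethal compounds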
TIM10 conf = TIM10 yeast growth inhibition, confirmed; S. cerevisiae tim10 strain growth, BacTiter-Glo luminescence, 24 h; inhibition, % at 10 µM; hit rate 63% among 4,600; AID 463215; shares compounds with TIM10 inh;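 active = inhibition of yeast growth at or above a set limit in either of two replicates at 10 µM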; note: this counterscreen used the strain with wild-type TIM10
tim23-1 confirm = confirmation of tim23-1 mutant yeast growth inhibitors. shares compounds with tim23-1 inh. S. cerevisiae tim23-1 growth, BacTiter-Glo luminescence, 24 h. inhibition, % at 20 µM. hit rate 83% among 4,400. AID 463218;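 active = inhibition above about 39% in either of two replicate wells at 20 µM, limit read from the data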;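 note: temperature-sensitive tim23-1 mutant grown at 25 °C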
Of the large screens only hits and unclear results are named; the others gave an inactive call (follow-up assays come after a bar, where shown); ! = a repeat was not active. Compounds with a hit are over-represented: about 3.7% of the library has one in this group of screens. Cut-off read from the data, not from the text of the source, unless noted: active = inhibition above about 50%; inactive = the rest.

Cn1nc(-c2ccc(Cl)cc2)nc2c(=O)n(C)c(=O)nc1-2	NLRP3 yeast inh 96.2, tim23-1 inh 77.3, tim10-1 inh 93.2, TIM10 inh 94.5 (no result: PfHsp90 set2) | NALP3 confirm 99.0 | Casp1-ASC yeast 99.0 | NALP3 yeast rt 99.0 | tim10-1 conf 92.0 | TIM10 conf 98.6 | tim23-1 confirm 80.0
O=c1c2ccccc2nc(-c2ccc(Cl)c(Cl)c2)n1O	NLRP3 yeast inh 65, tim23-1 inh 79, tim10-1 inh 49, TIM10 inh 62 | NALP3 confirm inactive | Casp1-ASC yeast inactive | NALP3 yeast rt inactive | tim10-1 conf 30 | TIM10 conf 55 | tim23-1 confirm 73
CC1(C)CC(=O)C(=Cc2cn(-c3ccccc3)nc2-c2ccccc2)C(=O)C1	NLRP3 yeast inh 54, tim23-1 inh 64, TIM10 inh 64 | NALP3 confirm 83 | Casp1-ASC yeast inactive | NALP3 yeast rt inactive | TIM10 conf inactive | tim23-1 confirm inactive
COc1cccc(F)c1C(C[N+](=O)[O-])c1c(N)n(C)c(=O)n(C)c1=O (stereo not given)	NLRP3 yeast inh 63.6, tim23-1 inh 82.2, tim10-1 inh 53.9, TIM10 inh 45.8, PfHsp90 set2 103.2 | NALP3 confirm inactive | Casp1-ASC yeast 56.1 | NALP3 yeast rt inactive | tim10-1 conf 59.5 | TIM10 conf 51.6 | tim23-1 confirm 82.3
CC(OC(=O)Cn1cnc2c1c(=O)n(C)c(=O)n2C)C(=O)Nc1ccc(Cl)cc1 (stereo not given)	none
C/C(=N\NC(=S)NCCc1ccccc1)c1cccc(Br)c1	none
CC(C)[C@H](NC(=O)c1ccccc1Cl)C(=O)Nc1nc(-c2ccccn2)cs1	none
O=C(c1ccc(NS(=O)(=O)c2ccc3[nH]c(=O)[nH]c3c2)cc1)N1CCN(c2ccccc2)CC1	none
COc1ccc(/C=C/C(=O)c2ccc([N+](=O)[O-])o2)cc1OC	NLRP3 yeast inh 50.2, tim23-1 inh 90.1, tim10-1 inh 91.0, TIM10 inh 95.7 (no result: PfHsp90 set2) | NALP3 confirm 53.8 | Casp1-ASC yeast 80.0 | NALP3 yeast rt 57.8 | tim10-1 conf 88.8 | TIM10 conf 98.2 | tim23-1 confirm 97.2
O=C(CN(Cc1ccc(Cl)cc1)C(=O)c1csnn1)NCc1ccc(F)cc1	none
CC(C)N=c1cc2n(-c3ccc(Cl)cc3)c3ccccc3nc-2cc1Nc1ccc(Cl)cc1	NLRP3 yeast inh 56.0, tim23-1 inh 58.1, tim10-1 inh 40.7 | NALP3 confirm 68.4 | tim10-1 conf inactive | tim23-1 confirm 56.8
CC(C)CC(=O)N1CCN(CC2CC=CCC2)CC1 (stereo not given)	none
Cn1c(=O)c(C(=O)NNC(=O)c2ccccc2Br)c(O)c2ccccc21	NLRP3 yeast inh 58.8, tim23-1 inh 50.8 | NALP3 confirm 84.0 | Casp1-ASC yeast 53.1 | NALP3 yeast rt 65.3 | tim23-1 confirm inactive
Cc1c(N2C(=O)/C(=C/c3ccccc3)SC2=S)c(=O)n(-c2ccccc2)n1C	none
COC(=O)C1C2CCC(C2)C1C(=O)OCC(=O)c1ccccc1 (stereo not given)	none (no result: PfHsp90 set2)
Clc1ccc(CSc2cnnc3ccccc23)cc1Cl	none (no result: NLRP3 yeast inh, tim23-1 inh, tim10-1 inh, TIM10 inh)
C/C(CC(C)(C)C1CCCCC1)=N\NC(N)=S	NLRP3 yeast inh 54, tim23-1 inh 78, tim10-1 inh 69, TIM10 inh 55 | NALP3 confirm inactive | tim10-1 conf 70 | TIM10 conf 73 | tim23-1 confirm 64
Cc1c(C)c2cccnc2c2ncccc12	NLRP3 yeast inh 78, tim23-1 inh 69, TIM10 inh 57, PfHsp90 set2 124 | NALP3 confirm 86 | Casp1-ASC yeast 96 | NALP3 yeast rt 86 | TIM10 conf 62 | tim23-1 confirm 45
O=C(Oc1cc(=O)oc2c1c(=O)n1c3c(cccc23)CC1)c1ccc(F)cc1	NLRP3 yeast inh 58, tim23-1 inh 71, tim10-1 inh 46, TIM10 inh 47 (no result: PfHsp90 set2) | NALP3 confirm 74 | tim10-1 conf inactive | TIM10 conf inactive | tim23-1 confirm 53
CCCCC(=O)N/N=C/c1ccc(N2CCOCC2)c([N+](=O)[O-])c1	none (no result: NLRP3 yeast inh, tim23-1 inh, tim10-1 inh, TIM10 inh)
COc1cc(/C=C2/N=C(c3ccccc3F)OC2=O)cc(Cl)c1OS(C)(=O)=O	none
COc1ccc(C(=S)N2CCOCC2)cc1OC(=O)c1cc(OC)c(OC)c(OC)c1	none
Cn1c(=O)c(C(=O)Nc2ccccn2)c(O)c2ccccc21	NLRP3 yeast inh 50.7, tim23-1 inh 57.4 (no result: PfHsp90 set2) | NALP3 confirm 63.5 | Casp1-ASC yeast inactive | NALP3 yeast rt inactive | tim23-1 confirm 58.5
C=CCn1c(SCC(=O)N(CC)C2CCS(=O)(=O)C2)nc2scc(-c3ccccc3)c2c1=O (stereo not given)	none (no result: NLRP3 yeast inh, tim23-1 inh, tim10-1 inh, TIM10 inh)
O[C@@H]1[C@@H](O)C=C2CCN3Cc4cc5c(cc4[C@H]1C23)OCO5 (stereo not given in full)	NLRP3 yeast inh 64, tim23-1 inh 76, tim10-1 inh 88, TIM10 inh 90 | NALP3 confirm 79 | Casp1-ASC yeast 60 | NALP3 yeast rt 58 | tim10-1 conf 84 | TIM10 conf 89 | tim23-1 confirm 77
O=C(N/N=C/c1coc2ccccc2c1=O)c1ccccc1	none
O=C(Nc1cccc2nsnc12)c1cccs1	NLRP3 yeast inh 69.6!, tim23-1 inh 61.1!, TIM10 inh 68.5! | NALP3 confirm 88.9 | Casp1-ASC yeast 77.5 | NALP3 yeast rt 61.4 | TIM10 conf 58.4 | tim23-1 confirm 76.0
O=C(Oc1cc(=O)oc2c1c(=O)n1c3c(cccc23)CC1)c1ccccc1	NLRP3 yeast inh 64, tim23-1 inh 58, TIM10 inh 41 | NALP3 confirm 76 | Casp1-ASC yeast 56 | NALP3 yeast rt 63 | TIM10 conf inactive | tim23-1 confirm 66
CC(C)OC(=O)CSc1nc2cccnc2n1C1CCCCC1	none | tim10-1 conf inactive
CN=C1S/C(=C\c2ccc(O)c(Br)c2)C(=O)N1C	NLRP3 yeast inh 68.0, tim23-1 inh 61.8, tim10-1 inh 55.7 | NALP3 confirm 84.2 | Casp1-ASC yeast 78.2 | NALP3 yeast rt 71.8 | tim10-1 conf 49.7 | tim23-1 confirm 62.6
CN1/C(=C\C(=O)c2cccs2)Sc2ccccc21	NLRP3 yeast inh 62, tim23-1 inh 59, TIM10 inh 63 | NALP3 confirm inactive | TIM10 conf 60 | tim23-1 confirm 80
Cc1ccsc1C(=O)NNC(=O)c1cccc(S(=O)(=O)N2CCCC2)c1	none
Cc1ccc(-c2nc(CNC(=O)c3cc(C)on3)cs2)cc1	NLRP3 yeast inh 66, tim23-1 inh 53 | NALP3 confirm 75 | Casp1-ASC yeast 68 | NALP3 yeast rt 54 | tim23-1 confirm 41
COc1cc(C(=O)NCCc2cc3c(OC)ccc(OC)c3[nH]c2=O)cc(OC)c1OC	none (no result: PfHsp90 set2)
CNC(=S)N/N=C/c1cc(Br)cc(Br)c1O	NLRP3 yeast inh 64, tim23-1 inh 58 | NALP3 confirm inactive | tim23-1 confirm 54
